# Assay results: the supplement of paper PMC11001985
# Values without a mark were called inactive.
# Biological target: ATP1B3 (UniProt P54709)
# Assay: lysine labeling ratio R10:1 (500 µM / 50 µM probe), SILAC-ABPP in living cells; higher = lower intrinsic lysine reactivity toward the probe, active = 2 or less
# Conditions: HeLa, probe concentrations 500 vs 50 µM
# Procedure: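 Living HeLa cells (SILAC light/heavy) in PBS at room temperature were labeled with 50 µM versus 500 µM of the lysine-reactive, reductant-cleavable probe OPA-S-S-alkyne (SILAC labeling time not stated). Probe-modified peptides were CuAAC-biotinylated, captured on neutravidin and eluted with DTT/IAA, then quantified by LC-MS/MS. R = median peptide ratio per lysine (500/50 µM), combined over 3 forward and 3 reverse SILAC replicates. Ratios are capped at 20; R < 2 = hyper-reactive.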
# Sequence of ATP1B3 (P54709 whole entry): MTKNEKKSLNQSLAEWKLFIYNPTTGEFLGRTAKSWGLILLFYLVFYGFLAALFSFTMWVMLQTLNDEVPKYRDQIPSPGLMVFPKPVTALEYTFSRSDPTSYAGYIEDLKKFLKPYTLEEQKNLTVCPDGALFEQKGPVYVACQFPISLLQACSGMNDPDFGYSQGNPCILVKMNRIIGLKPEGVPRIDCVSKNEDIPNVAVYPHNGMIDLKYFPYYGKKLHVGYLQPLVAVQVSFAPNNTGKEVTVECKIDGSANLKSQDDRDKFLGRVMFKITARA
smiles,measurement,setting,value
C#CCNC(=O)CCSSCCC(=O)NCCc1ccc(C=O)c(C=O)c1,lysine labeling ratio R10:1,lysine site: K182,5.21
same,lysine labeling ratio R10:1,lysine site: K220,0.695 (active)
same,lysine labeling ratio R10:1,lysine site: K259,3.28
same,lysine labeling ratio R10:1,lysine site: K266,2.22
same,lysine labeling ratio R10:1,lysine site: K274,9.2
